Mtb hypoxia inh: reduces hypoxia-regulated biosensor signal in M. tuberculosis; M. tuberculosis hypoxia-regulated fluorescent reporter, fluorescence; fluorescence inhibition, % (no concentration beside the values); hit rate 0.1% among 300,000; in the data active means fluorescence inhibition mostly above about 23%, no sharp cut-off; inactive means mostly below about 17%
FBA Mtb inh: inhibits M. tuberculosis FBA enzyme. hit rate 2.3% among 360,000. inhibition, % at 1 µM. AID 588726. P9WQA3. purified M. tuberculosis FBA, fluorescence read-out; in the data active means inhibition above about 27%;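 further: 0% = vehicle and 100% = reference inhibitor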
UGM FP inh: blocks M. tuberculosis UGM enzyme | P9WIQ1 | purified UGM, fluorescence polarization probe displacement | inhibition, % at 10 µM | hit rate 0.06% among 320,000; in the data active means inhibition above about 10%, passing the limit was not always enough; inconclusive means no clear call, values can overlap the other calls
Target sequence (P9WIQ1 whole entry, looked up): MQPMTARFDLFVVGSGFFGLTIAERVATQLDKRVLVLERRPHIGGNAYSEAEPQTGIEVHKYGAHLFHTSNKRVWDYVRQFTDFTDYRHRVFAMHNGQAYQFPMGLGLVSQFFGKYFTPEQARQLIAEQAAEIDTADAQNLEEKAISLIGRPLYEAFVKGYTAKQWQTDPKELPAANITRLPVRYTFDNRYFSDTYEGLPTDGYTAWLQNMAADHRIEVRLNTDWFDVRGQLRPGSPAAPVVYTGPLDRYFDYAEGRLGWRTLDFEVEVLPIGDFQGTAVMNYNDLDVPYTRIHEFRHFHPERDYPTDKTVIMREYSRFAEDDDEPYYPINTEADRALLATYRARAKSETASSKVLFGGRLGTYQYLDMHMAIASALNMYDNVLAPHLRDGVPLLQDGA
GDH-TPI counter: inhibits GDH-TPI coupling enzymes, artifact for Mtb FBA screen; hit rate 1.2% among 360,000; inhibition, % at 4.8 µM; GDH-TPI coupled enzyme counterscreen, NADH absorbance; in the data active means inhibition above about 30%;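 further: 0% = DMSO wells and 100% = wells lacking the enzyme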
Rv3671c protease: inhibitors of M. tuberculosis serine protease Rv3671c. P9WHR9. inhibition, % at 5.96 µM. hit rate 0.048% among 320,000. AID 2606; in the data active means inhibition above about 38%;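 further: extracellular domain of Rv3671c used as enzyme; 0% = enzyme with DMSO and 100% = no enzyme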
FadD28 FP inh: M. tuberculosis FadD28 bisubstrate binding inhibition; FadD28 bisubstrate probe binding, fluorescence polarization; inhibition, % at 12.5 µM; hit rate 0.22% among 360,000; AID 588549; in the data active means inhibition above about 8.5%, passing the limit was not always enough; inconclusive means no clear call, values can overlap the other calls
* marks the source's active call; other numbers are inactive results; ? = inconclusive; / = no result given; + = active, no number. The list is not random: actives were taken first. Their share in the collection is about 3.5%.

SMILES	Mtb hypoxia inh	FBA Mtb inh	UGM FP inh	GDH-TPI counter	Rv3671c protease	FadD28 FP inh
O=C(NC(=S)Nc1ccccc1O)c1ccc(-c2ccc(Cl)cc2)o1	/	7	0	15	-2	-2
Cc1ccccc1-c1n[nH]c(=S)n1/N=C/C=C/c1ccco1	/	-1	0	43*	0	-4
O=C(CC(=O)NC1CCCCC1)N/N=C/c1cccc2ccccc12	/	1	1	31*	6	0
O=C(O)CCCN1C(=O)/C(=C/c2ccc(-c3nc4ccccc4s3)o2)SC1=S	8	-3	0	8	-4	8.6*
C#CCOCCOCCOCCNc1nc(N2CCOCC2)nc(N2CCN(C(=O)CCCCCCCCCCNC(=O)C(CCC(=O)O)n3cc(CCCCCN)nn3)CC2)n1 (stereo not given)	10	/	/	/	/	/
CCOc1ccc(/C=N/NC(=O)c2ccc(Cn3cc([N+](=O)[O-])cn3)o2)cc1	/	-5	-3	42*	-2	-2
O=C(O)CCn1cc(/C=C\C(=O)c2ccc(Cl)cc2)c(-c2cccc(Br)c2)n1	2	1	1	38*	-14	-15
COc1cc(/C=N/NC(=O)c2cc(-c3ccc4c(c3)OCO4)n[nH]2)ccc1O	/	-3	-1	39*	-5	-4
COc1cccc(C(=O)NN=C2SCC(=O)N2CCc2ccc(OC)c(OC)c2)c1	3	/	/	/	/	/
CC(C)C[C@@]12C(=O)N(c3cccc(F)c3)C(=O)N1C(c1ccc(Br)cc1)C1C(=O)N(C(C)(C)C)C(=O)C12 (stereo not given in full)	-11	/	/	/	/	/
COc1cc(C=NNC(=O)c2ccncc2)ccc1OC(=O)c1cc(OC)c(OC)c(OC)c1	3	/	/	/	/	/
CCn1c(=NC(=O)CN2C(=O)CCC2=O)sc2c(OC)ccc(OC)c21	11	2	-1	21	-2	-1
Cc1cccc(N=NC(=S)NNc2cccc(C)c2)c1	13	+	/	5	/	-3
Cc1noc(C)c1S(=O)(=O)N1CCCC(C(=O)NCCC2=CCCCC2)C1 (stereo not given)	/	6	2	3	-6	1
CCCCCCn1c(N)c(C(=O)NCCN2CCOCC2)c2nc3ccccc3nc21	/	50*	1	-1	3	-5
Cc1ccccc1-n1c2nc(=O)n(C)c(=O)c-2cc2ccccc21	3	131*	-1	21	6	-3
N#Cc1nc(-c2ccc(OCc3ccc(Cl)cc3)cc2)oc1NCCCn1ccnc1	3	1	-3	2	2	-3
N#Cc1c(NC(=O)c2ccc(-c3ccccc3[N+](=O)[O-])o2)sc2c1CCCC2	/	-10	1	32*	-18	-1
Nc1cccc2c(O)cc(S(=O)(=O)O)cc12	17	13	/	19	/	36*
Cc1cc(NC(=O)c2sc3ccccc3c2O)no1	6	+	5	9	/	0
CCCC(=O)Nc1ccc(-c2cn3cccnc3n2)cc1	8	+	-2	18	7	-3
COc1ccc(-c2cc(-c3ccccc3)nc(N3CCCC3)n2)cc1OC	7	11	-1	12	-4	-4
CC12CN3CCN(CC(C3)C1=NNC(=O)Nc1ccccc1)C2	-2	/	/	/	/	/
CC(C)Oc1cccc(C(=O)C2CCCN(C(=O)c3ccccn3)C2)c1 (stereo not given)	9	3	1	8	-7	-1
COc1ccc(/C=C/C(=O)c2ccoc2)cc1	14	1	1	38*	-2	1
SMILES	Mtb hypoxia inh	FBA Mtb inh	UGM FP inh	GDH-TPI counter	Rv3671c protease	FadD28 FP inh
O=S(=O)(Nc1ccc(-c2cn3c(n2)SCC3)cc1)c1cccs1	-4	0	1	12	-10	3
C(=N\n1cnnc1)/c1ccc(N2CCOCC2)s1	/	8	0	11	-2	-1
CC1CCC(=O)N(CC(C)CC#N)CC1 (stereo not given)	-1	/	/	/	/	/
O=C(N/N=C/c1cc(Br)c(O)c(Br)c1)c1cc2c(ccc3ccccc32)o1	/	5	0	33*	/	25*
CNC(=O)/C(C#N)=C/c1ccc(OCCOc2ccccc2)cc1	15	0	0	40*	/	-1
Cc1n[nH]c(=S)n1N=Cc1ccccc1OCc1ccc(Cl)cc1	6	/	/	/	/	/
C=CCNC(=O)/C(=C\C=C\c1ccccc1)NC(=O)c1ccccc1Cl	12	-3	2	31*	-9	-4
COc1ccc(C=c2sc(=CC(=O)c3ccc(C)cc3)[nH]c2=O)c(OC)c1	3	/	/	/	/	/
COc1ccc(/C=C2\SC(N)=NC2=O)cc1Br	1	-7	2	31*	3	-11
O=C(Cc1ccccc1)NN=Cc1cc2c(cc1Cl)OCO2	-2	/	/	/	/	/
CCCCCCCCCOC(=O)C1N2C(=O)C(NC(=O)COc3ccccc3)C2SC1(C)C (stereo not given)	15	/	/	/	/	/

Compound activity as filed in PubChem.
